Assay results as given in PubChem BioAssay (NCI).
Where “and” joins values, the source holds several entries; their conditions need not be identical. Equal values may be shown once. This is part of a sample that, as a whole, favours compounds with a hit. Of some 79,000 tested, about 15% had one in any assay. Calls of active or inactive are those of the source. Rule as the data show it: active = growth inhibition above about 70%; inactive = the rest.

Columns and labels:
[1] = NCI Yeast Anticancer Drug Screen. Data for the mec2-1 strain (AID 157); conditions: S. cerevisiae mec2-1 strain, active compounds read high
How it was run: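 Compounds were applied to mec2-1 yeast cells. Their growth was then compared with that of vehicle-treated cultures to give growth inhibition.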

[2] = NCI Yeast Anticancer Drug Screen. Data for the sgs1 mgt1 strain (AID 161);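 also: 0% = growth of cultures given vehicle only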; conditions: S. cerevisiae sgs1 mgt1 strain, active compounds read high
How it was run: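 Percent growth inhibition was derived by comparing compound-exposed mutant yeast with vehicle-exposed cultures. The strain carries alterations in DNA damage repair.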

[3] = NCI Yeast Anticancer Drug Screen. Data for the cln2 rad14 strain (AID 165);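 also: 0% = growth equal to vehicle treated cultures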; conditions: S. cerevisiae cln2 rad14 strain, active compounds read high
How it was run: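 Strain: cln2 rad14 yeast, altered in cell cycle control and DNA damage repair. Read-out: growth inhibition vs vehicle.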

[4] = NCI Yeast Anticancer Drug Screen. Data for the bub3 strain (AID 167); conditions: S. cerevisiae bub3 mutant strain, active compounds read high
How it was run: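 Part of a panel of yeast mutants defective in DNA damage repair or cell cycle regulation. Each strain is grown with compound, and inhibition is calculated relative to solvent-treated cultures.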

[5] = NCI Yeast Anticancer Drug Screen. Data for the mlh1 rad18 strain (AID 175); conditions: S. cerevisiae mlh1 rad18 strain growth inhibition, active compounds read high
How it was run: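 A repair-deficient yeast strain is exposed to test compound, and growth is scored relative to vehicle-treated controls.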

[6] = NCI Yeast Anticancer Drug Screen. Data for the rad50 strain (AID 155);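 also: 0% = growth of vehicle-only cultures of the same strain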; conditions: S. cerevisiae rad50 strain growth inhibition; at 50.0 µM; active compounds read high
How it was run: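 Cells are treated with compound, grown, and their growth is then scored against vehicle-only cultures of the same repair-deficient yeast strain.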

[7] = at 5.0 µM (retest, dose inferred, filed as 0.5)
[8] = at 50.0 µM (retest, dose inferred, filed as 5.0)

Measured: growth inhibition

CCCCCCCCCC(=O)CCCCCCCCC
active: [4]; [7] 92%
inactive: [1]; [7] 30% | [1]; [8] 8% | [2]; [7] 44% | [2]; [8] 14% | [3]; [7] 22% | [3]; [8] 11% | [4]; [8] 38% | [5]; [7] 32% | [5]; [8] 35%

CCCCCCCCCCCC1=NCCCN1CCCC
active: [1]; [8] 99% | [1]; at 50.0 µM 99.2% | [2]; [8] 100% | [2]; at 50.0 µM 84.3% | [3]; [8] 99% | [3]; at 50.0 µM 72% | [4]; [8] 100% | [4]; at 50.0 µM 98.7% | [5]; [8] 99% | [5]; at 50.0 µM 95.3%
inactive: [1]; [7] 0% | [2]; [7] 26% | [3]; [7] 4% | [4]; [7] 22% | [5]; [7] 28%

C=C1C(=O)OC2C1CCC(C)C1CCC(=O)OC12C (centres undefined)
inactive: [1]; at 50.0 µM 58.8% and -1.4% | [2]; at 50.0 µM 43.1% and 17.2% | [3]; at 50.0 µM 35% and 18.6% | [4]; at 50.0 µM 64% and 13.6% | [5]; at 50.0 µM 54.5% and 3.8%

O=C1Nc2ccccc2C(=O)C1=Ic1ccccc1
inactive: [6] 5% and -15.9% | [2]; at 50.0 µM -0.55% and -9.6% | [3]; at 50.0 µM -6% and -25.2% | [4]; at 50.0 µM -7.1% and -4.5% | [5]; at 50.0 µM 4.15% and 17.8%

COc1cc2c(c(OC)c1OC)-c1ccc(OC)c(=O)cc1C([N+](C)(C)C)CC2 (centres undefined)
inactive: [1]; at 50.0 µM 12.3% and 7.7% | [2]; at 50.0 µM 16.9% and -18.1% | [3]; at 50.0 µM -0.65% and -11.1% | [4]; at 50.0 µM -3% and -0.4% | [5]; at 50.0 µM 25.5% and 7.4%

CCCCC(CC)CNC(=O)/C=C\C(=O)O (centres undefined)
active: [2]; [8] 96% | [4]; [8] 83% | [5]; [8] 91%
inactive: [1]; [7] 11% | [1]; [8] 67% | [2]; [7] 10% | [3]; [7] -3% | [3]; [8] 60% | [4]; [7] 6% | [5]; [7] 15%

Cc1cn(C2CC(CCCO)C(CO)O2)c(=O)[nH]c1=O (centres undefined)
inactive: [6] -6.5% and -9.9% | [1]; at 50.0 µM -7% and -5.25% | [2]; at 50.0 µM 6.7% and 2.7% | [4]; at 50.0 µM 2.3% and 0.3% | [5]; at 50.0 µM 5.35% and 0.6%

CC(C)c1ccc(C(=O)O)cc1
inactive: [6] 11.3% and 24% | [1]; at 50.0 µM -9.2% and 12.3% | [3]; at 50.0 µM -8.2% and 5.9% | [4]; at 50.0 µM -9% and 5.1% | [5]; at 50.0 µM 20.1% and 22.2%

CCCCCC(Br)C(Br)CC(Br)C(Br)CCCCCCCC(=O)c1ccc2ccccc2c1O (centres undefined)
inactive: [2]; at 50.0 µM 10.4% and 2.9% | [3]; at 50.0 µM 8.05% and -2.25% | [4]; at 50.0 µM -18.3% and 5.9% | [5]; at 50.0 µM -3.1% and 7.15%

COC(=O)c1cccc2c[n+]3c(cc12)-c1[nH]c2cc(OC)ccc2c1CC3
inactive: [1]; at 50.0 µM -16.9% and 8.8% | [2]; at 50.0 µM -0.05% and 21.1% | [3]; at 50.0 µM -8.05% and -7.6% | [4]; at 50.0 µM 4.6% and 13.1% | [5]; at 50.0 µM 14.6% and 13.7%

O=C(O)c1cc(N=Nc2ccc([N+](=O)[O-])cc2)ccc1O
inactive: [6] 51.1% and 26.6% | [1]; at 50.0 µM -34% and 8.2% | [3]; at 50.0 µM 10.2% and -34.8% | [4]; at 50.0 µM 9.75% and 27.4% | [5]; at 50.0 µM 18.2% and 49%

O=C(O)/C=C(\F)C(=O)O
inactive: [1]; at 50.0 µM -14.2% and 7.95% | [2]; at 50.0 µM -3.05% and 10.9% | [3]; at 50.0 µM -1.6% and -9.15% | [4]; at 50.0 µM 3.65% and -20.8% | [5]; at 50.0 µM 0.7% and 11.6%
